Test [1] deals with Muscarinic acetylcholine receptor M1 (Rattus norvegicus) (UniProt P08482). The test can be described thus: qHTS Assay for Antagonists of Acetylcholine Muscarinic M1 Receptor: Kinetic Measurement of Intracellular Calcium Response (AID 943). Also: potency is read from the fitted curve at half-maximal effect; nearly all actives have a fitted effect of over 75% in size. The note with it: M1-expressing cells, kinetic intracellular calcium fluorescence; series mostly up to 35.3 µM. Summed up:
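Antagonism is measured as inhibition of the carbachol-evoked calcium rise in CHO cells transfected with rat M1. Cells are dye-loaded, exposed to compound for 10 min, then stimulated with 100 nM carbachol (EC80).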
For orientation: Quantitative high-throughput screening tests each substance at several concentrations.

Test [2] can be described thus: qHTS for Inhibitors of Plasmodium falciparum (DD2) proliferation (AID 504314).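 Also: parasite DNA measured by SYBR Green fluorescence after red cell lysis; plate controls were DMSO vehicle for no effect and artemisinin wells for full effect.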 The note with it: P. falciparum Dd2 in erythrocytes, SYBR Green growth, 72 h; series mostly up to 6.11 µM. Summed up:
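P. falciparum Dd2 is grown in erythrocytes with test compound for 72 h at 37C under 5% CO2. Growth is scored by SYBR Green I fluorescence after detergent lysis, relative to artemisinin (0.29 uM) and DMSO controls.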

The nature of test [3]: qHTS for Inhibitors of Plasmodium falciparum (GB4) proliferation (AID 504315).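 Also: 0% = DMSO vehicle and -100% = 0.29 µM artemisinin control; nearly all actives have a fitted effect of over 50% in size.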 Conditions: P. falciparum GB4 in erythrocytes, SYBR Green DNA, 72 h; series mostly up to 6.7 µM. Summed up:
(§1)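 Parasite growth measured as SYBR Green DNA fluorescence (ex 485, em 535 nm) after overnight lysis following 72 h culture at 37 °C, 0.3% parasitemia, 2.5% hematocrit. Values normalized against DMSO and 0.29 uM artemisinin controls, with plate-stack correction.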

A short description of test [4]: qHTS for Inhibitors of Plasmodium falciparum (7G8) proliferation (AID 504316).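 Also: 0% = DMSO vehicle and -100% = 0.29 µM artemisinin full kill; nearly all actives have a fitted effect of over 65% in size.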 The note with it: P. falciparum 7G8 in erythrocytes, SYBR Green DNA, 72 h; series mostly up to 6.7 µM. Summed up: as §1
A short description of test [5]: qHTS for Inhibitors of Plasmodium falciparum (HB3) proliferation (AID 504318).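 Also: 0% = DMSO vehicle and -100% = artemisinin control; nearly all actives have a fitted effect of over 60% in size.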 The note with it: P. falciparum HB3 in erythrocytes, SYBR Green DNA, 72 h; series mostly up to 7.21 µM. In outline:
as §1

Test [6] can be described thus: qHTS for Inhibitors of Plasmodium falciparum (CP250) proliferation (AID 504320).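 Also: plate controls were DMSO vehicle for no effect and 0.29 µM artemisinin control for full effect.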 The note with it: P. falciparum CP250 in erythrocytes, SYBR Green DNA, 72 h; series mostly up to 6.7 µM. Summed up: as §1
The nature of test [7]: qHTS Assay for Identifying Gametocytocidal Compounds (AID 743244). Also: potency is read from the fitted curve at half-maximal effect. Conditions: P. falciparum 3D7 stage III-V gametocytes, alamarBlue, 72 h; max response: stronger effect = lower value. In outline:
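Viability read-out was resazurin reduction (alamarBlue, 24 h) measured at Ex 525/Em 598 nm. Beforehand, late-stage (III-V) 3D7 P. falciparum gametocytes at 20,000 cells/well were incubated with compound 72 h at 37C under 5% CO2.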

Test [8] is described as follows: qHTS profiling for inhibitors of Plasmodium falciparum (3D7) proliferation (AID 743322).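 Also: infected erythrocytes exposed to compound for 72 h before lysis; 100% = DMSO vehicle wells and 0% = 0.29 µM artemisinin.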 Conditions: P. falciparum 3D7 proliferation; at 28.7 µM (top of the series) unless noted. Summed up:
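Parasite DNA was quantified by SYBR Green I fluorescence (ex 485, em 535 nm) after overnight lysis in saponin/Triton buffer at room temperature. Cultures at 0.3% parasitemia and 2.5% hematocrit were first exposed to compound for 72 h at 37 C; signals were normalised to artemisinin (0.29 uM) and vehicle wells.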

Test [9] can be described thus: qHTS profiling for inhibitors of Plasmodium falciparum (DD2) proliferation (AID 743323; call rule not given here). The note with it: lower = more inhibition; at 28.7 µM (top of the series) unless noted. Summed up:
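SYBR Green fluorescence (ex 485, em 535 nm) of lysed cultures gives parasite DNA content; wells normalized to artemisinin (0.29 uM) and DMSO controls. Infected red cells: 0.3% parasitemia, 2.5% hematocrit, 72 h, 37 C.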

The nature of test [10]: qHTS profiling for inhibitors of Plasmodium falciparum (HB3) proliferation (AID 743324).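 Also: 100% = DMSO vehicle wells and 0% = artemisinin-treated control wells.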 The note with it: Plasmodium falciparum HB3 blood-stage proliferation; at 28.7 µM (top of the series) unless noted. In outline: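 SYBR Green fluorescence (485 ex/535 em) of lysed cultures, incubated overnight at room temperature in the dark, quantifies parasite DNA. Infected erythrocytes at 0.3% parasitemia and 2.5% hematocrit were exposed 72 h; values normalized to DMSO and 0.29 uM artemisinin controls.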

A short description of test [11]: qHTS for Inhibitors of ATXN expression: Validation (AID 588378). Also: potency is read from the fitted curve at half-maximal effect; nearly all actives have a fitted effect of over 75% in size. Conditions: cell-based ATXN2 expression reporter assay, luminescence. Summed up: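 Luciferase luminescence (Bright-Glo) from an ATXN2-FFLuc HEK293 line after 24 h compound exposure at 37 °C, preceded by a CellTiter-Fluor fluorescence viability read. Serial dilutions of a reference ATXN2 inhibitor and a luciferase inhibitor served as controls.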

Results filed as inconclusive are left out. Active and inactive are the calls of the source. Unless noted, calls follow the shape of the dose curve; as a rule, active = well fitted curve in the direction sought with a large enough effect; inconclusive = small, poorly fitted or top-dose-only effect, or another doubt; inactive = no such curve, though single readings can be large; an effect the other way counts as inactive or inconclusive.

Muscarinic acetylcholine receptor M1 (Rattus norvegicus), sequence (P08482 whole entry, looked up): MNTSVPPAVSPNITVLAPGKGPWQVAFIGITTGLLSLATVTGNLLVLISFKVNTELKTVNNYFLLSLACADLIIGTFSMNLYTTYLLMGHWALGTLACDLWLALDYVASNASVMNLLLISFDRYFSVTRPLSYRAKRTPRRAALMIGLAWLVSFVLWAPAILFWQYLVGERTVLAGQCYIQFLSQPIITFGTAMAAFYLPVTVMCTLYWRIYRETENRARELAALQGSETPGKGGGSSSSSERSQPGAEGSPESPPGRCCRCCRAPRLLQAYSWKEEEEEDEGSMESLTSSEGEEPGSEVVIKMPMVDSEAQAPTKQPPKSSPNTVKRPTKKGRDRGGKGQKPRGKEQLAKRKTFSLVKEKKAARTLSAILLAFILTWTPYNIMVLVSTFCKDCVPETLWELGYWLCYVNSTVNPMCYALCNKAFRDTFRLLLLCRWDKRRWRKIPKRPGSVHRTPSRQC

Turning to `NC(=O)c1ccc(OC[C@H](O)CN2CC=C(c3ccc(F)cc3)CC2)cc1`, in test [1], the Potency was 6.31 µM (active).

Take `CCC1CN2CCC1CC2[C@@H](Oc1cc2ccccc2c2ccccc12)c1ccnc2ccc(O)cc12` (stereo partly specified): the outcome in test [2], in test [3], in [4], in [5] and in test [6] was inactive.

`C[C@@H]1CC[C@H]2[C@@H](C)C(=O)O[C@@H]3OC4(C)CC[C@@H]1C32OO4` (stereo partly specified): the Potency in [7] is 0.136 µM (active). The remaining parasite growth % (stronger effect = lower value) in test [8] is -0.139% [at 57.5 µM]. Also, in [9], the activity, percent of control came out at 0.0598% [at 57.5 µM]. Further, in [10], the remaining proliferation (% of control), lower = more inhibition was 0.0815% [at 57.5 µM].

Take `CC[C@@H](CO)Nc1nc(NCc2ccccc2)c2ncn(C(C)C)c2n1`: the Potency in [11] was 31.6 µM (active).
